For 40 molecules, AC50 and outcome results are on record in PubChem BioAssay (EPA / NIEHS).

The source made the active and inactive calls. The calls were made as follows: active = hit-call score of the fitted dose curve at least 0.9, where 1 is the maximum; inactive = score below 0.9.

Read-out in the experiment: Cytochrome P450 (CYP2B6), CYP2B6 (gene 1555)
The experiment in a line: LTEA_HepaRG_CYP2B6: Life Technologies and Expression Analysis (LTEA) Assay for Cytochrome P450 (CYP2B6) using HepaRG (AID 2283481). The following applies: mRNA level, 48 h; actives raise or lower the signal. The protocol:
LTEA_HepaRG is a cell based, multiplexed-readout assay that uses HepaRG, a human liver cell line, with measurements taken at 48 hours after chemical dosing on a 96-well plate.LTEA_HepaRG_CYP2B6 is one of 102 assay component(s) measured in the LTEA HepaRG cell culture assay. It is a marker of NR mediated metabolism.Data from the assay component LTEA_HepaRG_CYP2B6 was analyzed into 1 endpoint. This assay endpoint, LTEA_HepaRG_CYP2B6, was analyzed with bidirectional fitting relative to DMSO as the negative control and baseline of activity. Using a type of inducible reporter, measures of mRNA induction for gain or loss-of-signal activity can be used to understand regulation of transcription factor activity. To generalize the intended target to other relatable targets, this assay endpoint is annotated to the cyp intended target family, where the subfamily is xenobiotic metabolism.
A total of 1060 chemcials from the ToxCast library were tested in eight-point concentration-response experiments. Cell culture and cytotoxicity assays were conducted at Thermo Fisher Scientific's Custom Services facility (Madison, WI). A single lot of human HepaRG cells (Thermo Fisher Scientific, Frederick, MD) was used for the cell culture experiments. 96-well format collagen type I coated plates of human HepaRG cells were prepared using established methods. Briefly, cryopreserved HepaRG cells were thawed, plated at a density of approximately 100,000 cells/well in HepaRG Thaw, Plate, and General Purpose media (HPRG770, Thermo Fisher Scientific), and incubated for 48 hours. 0.5% DMSO was selected as vehicle control to balance the requisite need of DMSO in HepaRG cultures to maintain differentiation (for example, baseline metabolism, proportions of hepatocytes vs. cholangiocytes), while enabling further hepatic receptor pathway activation (for example, PXR and CAR) in response to chemical exposure. 48 hours after plating, the culture medium was replaced with HepaRG Serum-Free Incudtion Media. Cells were exposed to each test chemical in duplicate and maintained in CO2 incubators for another 48 hours. Chemical plates were thawed to room temperature and 200x concentrations of treatment groups were prepared. 8-point conentration-reponse curves were made with the highest exposure at 100 uM, followed by half-log dilutions, all in 0.5% DMSO. Each test plate contained variouse controls, induction positive controls (1mM phenobarbital), cytotoxicity positive controls ([…] aflatoxin B1), vehicle controls (0.5% DMSO), and total lysis controls (0.5% DMSO). Cell morphology images were taken using an Essen IncuCyte FLR automated microscope, with six 96-well plates imaged in about 24 minutes. Images were captured and exported and JPEG files. Spent culture media was transfered to black-well plates for the LDH assay, and remaining media was sorted at -80 C for later use. Cells were treated with RLT buffer and frozen until shipped for gene expression analysis. Total RNA was isolated from the cell suspension in 75 uL of Buffer RLT (Qiagen, Germantown, MD 20874) by Quintiles/Expression Analysis (Durham, NC) using a custom isolation procedure. Total RNA from each plate well was transferred to a preamplification plate. Fluidigm's 96.96 Dynamic ArrayTM (Fluidigm, Amsterdam, the Netherlands) technology was used for gene expression analyses by quantitative reverse transcription polymerase chain reaction (qRT-PCR, performed by Quintiles/Expression Analysis, Durham, NC)89. Standard TaqManTM Assays (Applied Biosystems/ThermoFisher Scientific, Foster City, CA) were used to assess the expression of 93 genes selected based on their selectivity and sensitivity to important hepatic receptors known to be modulated by environmental chemicals; importance in human hepatocyte functionality; and hepatotoxicity. […]
As for `CCCCCCC(=O)OCC`, the AC50 is 6.44 µM (active). On to `COC(=O)c1ccc(O)cc1`, for which the molecule was called inactive. Consider `Oc1ccc2ccccc2c1N=Nc1ccccc1`, for which the AC50 is 31.5 µM (active). Take `CCCCCC(=O)O`: the molecule was classed as inactive. Still for that read-out and setting: as for `CCCCc1ccc2c(n1)[C@@H](c1ccc(OC)cc1C[C@H](C)C(=O)O)[C@H](C(=O)O)[C@H]2c1ccc2c(c1)OCO2`, the entry is “inactive”. Regarding `Nc1ccc(S(=O)(=O)c2ccc(N)cc2)cc1`, the AC50 is 32.4 µM (active). Take `COCCOC[C@H](CC1(C(=O)NC2CCC(C(=O)O)CC2)CCCC1)C(=O)Oc1ccc2c(c1)CCC2` (stereo not given in full): the outcome was inactive. On to `CCCCCCCC=O`, for which the molecule was classed as inactive. On the same count and under the same terms, under `Cc1cccc([N+](=O)[O-])c1C` stands “inactive”. As for `CN[C@H]1CC[C@@H](c2ccc(Cl)c(Cl)c2)c2ccc(S(N)(=O)=O)cc21`, the AC50 was 11.4 µM (active). With `CCNc1cccc(C)c1`, the call was inactive. On the same count and under the same terms, under `Cc1cccc(C)c1O` stands “inactive”; under `CNC(=O)[C@H]1O[C@@H](n2cnc3c(NCc4cc(Cl)ccc4OCc4cc(C)no4)ncnc32)[C@H](O)[C@@H]1N`, “inactive”; under `NCCO`, “inactive”.

Turning to `O=c1c(O)c(-c2ccc(O)c(O)c2)oc2cc(O)cc(O)c12`, the result was inactive. Turning to `CCCCCCCCCCCCCCCCCC(=O)O`, the call was inactive. Consider `Cc1cc(NC(=O)C(=O)O)cc(C)c1Oc1ccc(O)c2c1CCC2`, for which the AC50 was 0.00316 µM (active). Take `Clc1cc(Cl)c(Cl)cc1Cl`: the result was inactive. In the case of `Cc1cccc(Nc2cc(Cl)nc(SCC(=O)O)n2)c1C`, the AC50 is 65.4 µM (active). Same read-out and setting: as for `CN1CCN(Cc2cc(-c3ccc4[nH]c(=O)oc4c3)co2)[C@@H](c2ccc(F)cc2)C1`, the figure is 86.7 µM (active).

As to `Cc1nc(-c2ccc3c(c2)CCN(CCC2CCC(NC(=O)/C=C/c4ccc(F)cc4)CC2)CC3)no1` (stereo not given), the result was inactive.

As to `C=CCOC(=O)c1ccccc1C(=O)OCC=C`, the outcome was inactive. Regarding `C1CCC(SSC2CCCCC2)CC1`, the outcome was inactive. In the case of `CC1(C)CC(N=C=O)CC(C)(CN=C=O)C1` (stereo not given), the molecule was classed as inactive. As to `CCCCCCCCCCCC(=O)OC`, the molecule was classed as inactive.

`Cc1nc(C)nc(N2C[C@@H](C)N(c3ccnc([C@@H](C)O)n3)[C@@H](C)C2)n1`: the call was inactive. Take `COc1ccc(S(=O)(=O)N2C(=O)[C@@](c3ccccc3OC)(N3C[C@H](O)C[C@H]3C(=O)N(C)C)c3cc(Cl)ccc32)c(OC)c1`: the AC50 was 28.9 µM (active). With `CCCCCCCCCCO`, the molecule was called inactive. On the same count and under the same terms, under `NCC1(Cc2noc(=O)[nH]2)CCCCC1` stands “inactive”.

In the case of `CCOc1ccc2c(c1)C(C)=CC(C)(C)N2`, the AC50 is 0.551 µM (active). `Cc1ccc(C)c(O)c1C`: the molecule was called inactive. Take `CN1CCCC1=O`: the result was inactive. As to `NC(=O)Cn1c(=O)cc(CCN2CCN(c3nccc4sccc34)CC2)c2ccc(F)cc21`, the result was inactive.

For `O=c1[nH]cc(F)c(=O)[nH]1`, the call was inactive. Take `Cc1ccc(N(C)C)cc1`: the AC50 was 50 µM (active).

Regarding `CC1=C(/C=C/C(C)=C/C=C/C(C)=C/CO)C(C)(C)CCC1`, the AC50 was 26.7 µM (active). Take `Oc1ccc2c(c1)OC[C@@H](N1CCC(O)(c3ccc(F)cc3)CC1)[C@H]2O`: the molecule was classed as inactive. Turning to `COCCOCCOC`, the AC50 was 0.993 µM (active). Take `CCCCCCOCCO`: the outcome was inactive.

With `CC(=O)Oc1ccccc1C(=O)O`, the outcome was inactive.

Broadly, the AC50 is the midpoint of the concentration-response curve, whichever way the signal moves.
